RE007 growth inh: qHTS Assay for Inhibitors of the HIV-1 protein Vpr. 0.21% of 360,000 active. Potency, µM (titrated, usually from 92.2 µM), hits mostly inhibitors. S. pombe RE007 Vpr strain, BacTiter-Glo ATP luminescence, 24 h; active = well fitted falling curve with a large enough effect; inconclusive = small, poorly fitted or top-dose-only effect; inactive = no such curve, though single readings can be large or run the other way; also: nearly all actives have a fitted effect of over 50% in size
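Fission yeast strain RE007, carrying one chromosomally integrated HIV-1 vpr copy, was seeded at OD 0.01 in PMG+AL medium with 23 nL pinned compound. After 24 h at 30 °C and 99% humidity, viability was read by BacTiter-Glo luminescence.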
TbPYK inhibitor: qHTS of Trypanosoma Brucei Inhibitors. TbPYK enzyme, Kinase-Glo Plus ATP luminescence, 45 min. 0.12% of 410,000 active. Potency, µM (doses to about 76.8 µM), most hits filed as inhibitors; also: nearly all actives have a fitted effect of over 50% in size
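T. brucei PYK with substrate was exposed to pin-transferred compounds across a concentration series, then started with 130 uM ADP (final). After 45 min at room temperature, Kinase-Glo Plus luminescence was read, normalized and curve-fitted.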
Sm TGR block: qHTS Assay for the Inhibitors of Schistosoma Mansoni Peroxiredoxins; Schistosoma mansoni thioredoxin glutathione reductase (TGR), Q962Y6; purified TGR, DTNB reduction, TNB absorbance 405 nm; Potency, µM (titrated, usually from 114 µM), most hits filed as inhibitors; 3% of 360,000 active; also: nearly all actives have a fitted effect of over 60% in size
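Kinetic colorimetric format: TGR-catalysed, NADPH-driven DTNB reduction monitored via TNB absorbance. Enzyme dispensed at 20 nM; compound exposure 15 min at room temperature before reaction start.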
FMDV inh: High Throughput Screening for Foot and Mouth Disease Virus Antivirals; FMDV antiviral cell-based qHTS; Potency, µM (series often up to 57.9 µM), usual class: inhibitors; AID 1159524, 2015; 1.2% of 410,000 active; calls by dose curve; tested in HEK293T cells; also: read-out not given here; nearly all actives have a fitted effect of over 45% in size
Large screens that a line does not name were inactive. Only some compounds are listed: those with a hit (about 3.7% of all), similar ones and a draw of the others. Unless noted, calls follow the shape of the dose curve; as a rule, active = well fitted curve in the direction sought with a large enough effect; inconclusive = small, poorly fitted or top-dose-only effect, or another doubt; inactive = no such curve, though single readings can be large; an effect the other way counts as inactive or inconclusive.

CC(C)Nc1nc(NC(C)C)nc(N(C#N)C(C)C(=O)N(C)C)n1 (stereo not drawn)	Sm TGR block 40µM (no result: RE007 growth inh, TbPYK inhibitor, FMDV inh)
CN(CC(=O)Nc1ccc(F)cc1)C(=O)c1cc(-c2ccco2)nc2ccccc12	Sm TGR block 11.2µM, FMDV inh inconclusive
O=C(Nc1ccc(S(=O)(=O)N2CCCC2)cc1)c1ccc([N+](=O)[O-])o1	FMDV inh inconclusive (no result: Sm TGR block)
O=C(CCc1ccccc1)OCCN1CCOCC1	none
COc1ccccc1CNC(=O)C1CCN(c2nn3c(=O)cc(C)nc3s2)CC1	none (no result: RE007 growth inh)
O=C1c2ccccc2C(=O)N1Nc1ccccc1	none
Cc1c(NC(=O)c2cccc3c(Cl)cccc23)cccc1-c1nc2ccccc2o1	none (no result: RE007 growth inh)
CC1=NOC(=O)/C1=C/c1ccc(O)c(Cl)c1	FMDV inh 17.8µM
CC1CCCC(NC(=O)COC(=O)/C=C/c2ccco2)C1C (stereo not drawn)	Sm TGR block 45µM
Cc1ccc(N2C(=O)CC(Sc3ncccc3C(=O)O)C2=O)cc1 (stereo not drawn)	none
CC(C)[C@@H]1CC[C@@H](C)C[C@H]1OC(=O)C[n+]1cc(-c2ccc(Cl)cc2)n2c1CCCCC2	FMDV inh inconclusive
Cc1cc(C)cc(OCC(=O)N2CCC(c3nc4ccccc4o3)CC2)c1	none (no result: RE007 growth inh)
O=C(CSc1nnc(-c2cc3ccccc3cc2O)n1Cc1ccco1)c1ccc(F)cc1	none
CC(=O)OCCN(C)c1cc(SC(C)C)c2nonc2c1[N+](=O)[O-]	Sm TGR block 0.71µM
COc1ccc2c(c1)CC/C(=C\C=C\c1ccccc1OC)C2=O	Sm TGR block 28µM
CC(C)c1ccc(/C=C/C(=O)Nc2nn[nH]n2)cc1	none (no result: RE007 growth inh, TbPYK inhibitor, FMDV inh)
O=C(O)Cc1ccc(O)c(O)c1	Sm TGR block 0.891µM
COc1cc(/C=C/C(=O)OCC(=O)Nc2oc(C)c3c(C)n[nH]c(=O)c23)ccc1OC(F)F	Sm TGR block 22.4µM
CCOC(=O)N1CCC(NC(=O)CS(=O)Cc2nc(-c3ccccc3C)oc2C)CC1 (stereo not drawn)	Sm TGR block 13µM
C[C@H](O)C#Cc1ccc2c(c1)O[C@@H](CN(C)Cc1ccc(-c3ccccc3)cc1)[C@H](C)CN([C@@H](C)CO)S2(=O)=O	FMDV inh inconclusive (no result: Sm TGR block)
CCN(CC)CCN(C(=O)c1ccc(N2C(=O)CCC2=O)cc1)c1nc2cc3c(cc2s1)OCCO3	Sm TGR block 45µM
CCCCC[C@H](O)/C=C/C1C(=O)C=C[C@H]1C/C=C\CCCC(=O)OC (stereo partly drawn)	FMDV inh 25.1µM (no result: Sm TGR block)
O=C(Nc1ccc(S(=O)(=O)N2CCOCC2)cc1)c1ccc([N+](=O)[O-])o1	RE007 growth inh inconclusive, Sm TGR block 28µM
CCN(CC)S(=O)(=O)c1cc(NC(=O)C2CCN(c3ncnc4sc(C)c(C)c34)CC2)ccc1Cl	FMDV inh 8.9µM
C#CCOCCOCCOCCNc1nc(N2CCN(C(=O)[C@H](Cc3ccc(O)cc3)n3cc([C@@H](N)C(C)CC)nn3)CC2)nc(N2CCN(C(=O)[C@H](CCCCN)n3cc([C@@H](N)CO)nn3)CC2)n1 (stereo partly drawn)	none
CCOC(=O)c1ccc(NC(=O)C(CC)Sc2nnc3c4ccccc4n(C)c3n2)cc1 (stereo not drawn)	none (no result: RE007 growth inh)
C#CCOCCOCCOCCNc1nc(N2CCN(C(=O)[C@H](CCC(=O)O)n3cc(C(N)Cc4ccc(O)cc4)nn3)CC2)nc(N2CCN(C(=O)[C@H](CCC(=O)O)n3cc(C(N)CC(C)C)nn3)CC2)n1 (stereo partly drawn)	Sm TGR block 35µM
FC(F)(F)c1cccc(NC(=S)NC(c2ccccc2)c2ccccc2)c1	FMDV inh 25µM
O=C(NC1CC1)[C@@H]1C[C@@H](Sc2nc3ccccc3[nH]2)CN1CC1CCCCC1	none (no result: RE007 growth inh, TbPYK inhibitor, Sm TGR block)
O=c1ccc(=O)n(-c2ccccc2)[nH]1	Sm TGR block 5.01µM
C#CCCc1ccccc1/C=[N+](/C)[O-]	Sm TGR block 11µM
COc1ccc(-c2nc3cnc(N4CCOCC4)nc3n(-c3ccccc3)c2=O)cc1	none (no result: RE007 growth inh, TbPYK inhibitor, Sm TGR block)
O=C(NCc1cccc(Cl)c1)C1CCN(c2nn3cc(-c4ccc(F)cc4)nc3s2)CC1	none (no result: RE007 growth inh)
COc1ccc(NC(=O)CCc2nc3cccnc3n2Cc2cccs2)c(OC)c1	none (no result: RE007 growth inh)
COc1cc(OC)cc(C(=O)Nc2ccc(NC(=O)c3ccco3)c(C)c2)c1	Sm TGR block 40µM
Cc1cc(N=NC(=O)c2ccccc2)ccc1O	Sm TGR block 11.2µM
Cc1ccc2cc3cc(C(=O)N4CCN(Cc5ccccc5)CC4)sc3nc2c1	none
Cc1cc(N2CCOCC2)nc2ccc(NC(=S)NC(C)C)cc12	none
COc1ccc(OC)c(S(=O)(=O)Nc2cccc3c(O)cccc23)c1	none (no result: Sm TGR block)
Oc1c(CNc2ccccc2)cc(COCc2ccccc2)c2cccnc12	Sm TGR block 2.82µM, FMDV inh inconclusive (no result: RE007 growth inh)
Cc1ccc(CNC(=O)c2cc3c(=O)n(C)c4ccccc4c3n2C)o1	none
COc1cc(C(=O)Nc2nc3ccccc3[nH]2)ccc1OC(F)F	none
CCOC(=O)c1ccccc1Nc1cc(C)nc2nc(-c3ccco3)nn12	Sm TGR block 18µM (no result: RE007 growth inh)
CC(C)c1ccc(/C=C(\C#N)c2nc(-c3ccc(O)cc3)cs2)cc1	none (no result: RE007 growth inh)
O=C1c2cccnc2C(Nc2ccccc2Br)N1Cc1ccco1 (stereo not drawn)	Sm TGR block 22.4µM
COc1nc(C)cnc1NS(=O)(=O)c1cccnc1-c1ccc(-c2nnco2)cc1	none (no result: RE007 growth inh, Sm TGR block, FMDV inh)
CCn1c(CN2CCC(C)CC2)nc2cc(NC(=O)COc3ccc(Cl)c(C)c3)ccc21	FMDV inh 18µM (no result: RE007 growth inh)
CCS(=O)(=O)c1cccc(C(=O)N2CCN(c3nc4c(C)ccc(Cl)c4s3)CC2)c1	none (no result: RE007 growth inh)
Cc1ccc(/C=C2/C(=O)N(c3ccccc3)C(=S)N2C)o1	RE007 growth inh inconclusive, TbPYK inhibitor inconclusive, Sm TGR block 22µM
O=C(O)CSc1cc(NS(=O)(=O)c2cccc([N+](=O)[O-])c2)c2ccccc2c1O	TbPYK inhibitor inconclusive, Sm TGR block 1.8µM, FMDV inh 10µM
CN1CCN(C2=C(Cl)C(=O)N(C3CCCCC3)C2=O)CC1	none
CCc1ccc2nc(N3CCN(C(=O)c4ccccc4)CC3)sc2c1	FMDV inh inconclusive (no result: RE007 growth inh)
CCc1cccc(NC(=O)Cn2c(=O)n(CC3CCC(C(=O)NCCc4ccccc4)CC3)c(=O)c3ccccc32)c1 (stereo not drawn)	none (no result: RE007 growth inh)
O=C(c1cccnc1)C1CCCN(Cc2ccc3c(c2)CN(C(=O)c2cn4ccccc4n2)CCO3)C1 (stereo not drawn)	none (no result: RE007 growth inh, TbPYK inhibitor, Sm TGR block)
S=c1[nH]nc([C@@H]2C[C@H]2c2ccccc2)n1-c1ccccc1	TbPYK inhibitor 4µM
CCOC(=O)/C(=C\c1ccccc1)C(=O)CCN1CCOCC1	FMDV inh 18µM (no result: Sm TGR block)
COc1cc2c(cc1OC)C(c1cc(Br)ccc1F)N(C(=O)CCl)CC2 (stereo not drawn)	Sm TGR block 0.79µM, FMDV inh 28µM (no result: RE007 growth inh)
N/C(Cc1ccc(Cl)cc1Cl)=N\OC(=O)Cc1cccs1	none
C=CCn1c(SCC(=O)NCCO)nc2sc(C)c(C)c2c1=O	FMDV inh 3.55µM
O=c1c2cc(C(F)(F)F)ccc2sn1-c1ccccc1	RE007 growth inh 8.91µM, TbPYK inhibitor 7.08µM, FMDV inh inconclusive (no result: Sm TGR block)
O=c1c(N2CCN(c3ccc(F)cc3)CC2)csc2ccc(F)cc12	none (no result: RE007 growth inh)

Assay outcomes: PubChem BioAssay, National Center for Advancing Translational Sciences (NCATS)
